Measurements published in PubChem BioAssay (Tox21).
Values joined by “and” are separate entries in the source; they are usually repeats but may differ in a detail not shown here. Identical values can stand only once. Inconclusive results are not listed. Active and inactive are the calls of the source. Unless noted, the call rests on the fitted dose curve; in most records, active means well fitted curve in the direction sought with a large enough effect in the repeat runs; inconclusive means weak or mixed curves; inactive means no such curve, though single readings can be large; an effect the other way counts as inactive or inconclusive.

How the values were obtained:
[1] = qHTS assay to identify small molecule antagonists of the estrogen related receptor (ERR) signaling pathway from Tox21 library - cell viability counter screen (AID 1224834); further: nearly all actives have a fitted effect of over 30% in size; further: potency means the concentration at half of the fitted maximal effect
In short: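 Viability readout (CellTiter-Fluor fluorescence, 30 min at 37 C) multiplexed with the ERR assay; cells treated 17.5 h at 37 C with compounds delivered in DMSO.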

[2] = molecular target: Luciferin 4-monooxygenase (Photinus pyralis) (UniProt P08659); test: qHTS assay to identify small molecule inhibitors of firefly luciferase (AID 1224835); further: nearly all actives have a fitted effect of over 25% in size; further: potency means the concentration at half of the fitted maximal effect
In short: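 Quantitative HTS format; KM concentrations of both substrates. Purified P. pyralis FLuc activity quantified from luminescence images.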

[3] = molecular target: Nuclear receptor subfamily 1 group I member 3 (Homo sapiens) (UniProt Q14994); test: qHTS assay to identify small molecule antagonists of the constitutive androstane receptor (CAR) signaling pathway (AID 1224838);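 further: HepG2 cells stably expressing hCAR with CYP2B6 luciferase reporter stimulated by CITCO; nearly all actives have a fitted effect of over 40% in size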
In short: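 Quantitative HTS in double-stable HepG2-CYP2B6-hCAR cells. After 4 h plating, cells get compound (15 concentrations) and CITCO at 50 nM final, incubate 24 h at 37 C, then ONE-Glo luminescence is read.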

[4] = molecular target: Nuclear receptor subfamily 1 group I member 3 (Homo sapiens) (UniProt Q14994); test: qHTS assay to identify small molecule agonists of the constitutive androstane receptor (CAR) signaling pathway (AID 1224839); further: potency means the concentration at half of the fitted maximal effect; nearly all actives have a fitted effect of over 15% in size
In short: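 In this screen, CAR-driven CYP2B6 promoter activity is measured by luminescence in HepG2-CYP2B6-hCAR cells after 24 h with test compounds and 0.75 uM PK11195 (final concentration).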

[5] = molecular target: Thyrotropin receptor (Homo sapiens) (UniProt P16473); test: qHTS assay to identify small molecule agonists of the thyroid stimulating hormone receptor (TSHR) signaling pathway (AID 1224843; calls by dose curve; further: nearly all actives have a fitted effect of over 45% in size)
In short: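 Cell line HEK293 with TSHR; density 800/well. Exposure 30 min RT. Readout HTRF cAMP (cAMP-d2/anti-cAMP-cryptate), 1 h RT before reading.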

[6] = qHTS assay to identify small molecule agonists of the hypoxia (HIF-1) signaling pathway - cell viability counter screen (AID 1224844; calls by dose curve; further: nearly all actives have a fitted effect of over 50% in size)
In short: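 Luminescent ATP content (CellTiter-Glo, 30 min, room temperature) served as the viability measure in HRE-bla ME-180 cells exposed to compounds for 17 hrs in low-serum medium (0.5% dialyzed FBS).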

[7] = qHTS assay to identify small molecule agonists of H2AX - cell viability counter screen (AID 1224847; calls by dose curve; further: top concentration of the series differs between compounds; nearly all actives have a fitted effect of over 30% in size)
In short: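 Read-out: CellTiter-Glo luminescence, 30 min RT. Cells: wild-type CHO-K1, 1000/well, 10% FBS, plated overnight at 37C. Treatment: 15 concentrations, 3 hr, 37C, 0.76% DMSO.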

[8] = qHTS RealTime-Glo MT Cell Viability Assay in HepG2 cells - 24 hour (AID 1224867); further: nearly all actives have a fitted effect of over 50% in size
In short: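 HepG2 cells were seeded at 600 cells/well together with NanoLuc luciferase and a cell-permeant prosubstrate, preincubated 5 h at 37 C/5% CO2, then pin-dosed with compounds in DMSO. Nonlytic luminescence from viable cells was read at each time point.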

[9] = qHTS RealTime-Glo MT Cell Viability Assay in HEK293 cells - 32 hour (AID 1224868); further: nearly all actives have a fitted effect of over 50% in size; further: potency means the concentration at half of the fitted maximal effect
In short: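 HEK293 cells were seeded at 600 cells/well together with NanoLuc luciferase and cell-permeant prosubstrate, preincubated 5 h at 37 C/5% CO2, then given compound in DMSO by pintool. Luminescence from viable-cell prosubstrate reduction was read repeatedly over 40 h.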

[10] = A CellTox Green Cytotoxicity Assay to monitor cytotoxicity in HEK293 cells - 0 hour (AID 1224869); further: nearly all actives have a fitted effect of over 50% in size
In short: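 Each value comes from one timepoint of a single continuous run in which HEK293 cells with CellTox Green were exposed to compound for up to 40 h at 37 C, dye fluorescence rising with cell death.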

[11] = qHTS assay to identify small molecule agonists of the constitutive androstane receptor (CAR) signaling pathway - cell viability counter screen (AID 1224836); further: series mostly up to about 92 µM; nearly all actives have a fitted effect of over 45% in size
In short: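 Compound titrations (15 concentrations) went onto HepG2-CYP2B6-hCAR cells 4 h after seeding, alongside PK11195 at a final 0.75 uM; a 23 h, 37 C/5% CO2 incubation preceded CellTiter-Fluor viability measurement.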

[12] = qHTS assay to identify small molecule antagonists of the constitutive androstane receptor (CAR) signaling pathway - cell viability counter screen (AID 1224837); further: series mostly up to about 92 µM; nearly all actives have a fitted effect of over 45% in size
In short: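 Fluorescence from CellTiter-Fluor served as the viability signal. Human hepatoma HepG2 cells stably bearing hCAR and CYP2B6-2.2kb received compound plus CITCO (50 nM final) for 23 hr.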

[13] = qHTS assay to identify small molecule antagonists of the estrogen related receptor signaling pathway with the pleiotropic PPARgamma coactivator (PGC) from Tox21 10K library - cell viability counter screen (AID 1224840; active means well fitted cell-killing curve with a large enough effect in the repeat runs, not every such curve was filed as active; further: nearly all actives have a fitted effect of over 40% in size)
In short: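 Compounds in DMSO, alongside positive and negative controls, were pinned onto PGC/ERR cells (2,000 per well). Exposure lasted 17.5 hours at 37 C, followed by a 30-minute CellTiter-Fluor incubation and fluorescence reading.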

[14] = qHTS assay to identify small molecule agonists of H2AX (AID 1224845; active means well fitted activation curve with a large enough effect in the signal ratio in the repeat runs, not every such curve was filed as active; the % refers to the signal ratio)
In short: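 Wild-type CHO-K1 cells plated overnight, then exposed 3 hr at 37C to compounds at 15 concentrations (0.76% DMSO). Lysed, then HTRF anti-pH2AX(S139)-cryptate/anti-H2AX-d2 detection after 24 hr at room temperature; emissions 665 and 620 nm.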

[15] = qHTS assay to identify small molecule agonists of the hypoxia (HIF-1) signaling pathway (AID 1224846; active means well fitted activation curve with a large enough effect in the signal ratio in the repeat runs, not every such curve was filed as active; the % refers to the signal ratio)
In short: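 Measured by blue/green FRET after loading CCF4-AM: beta-lactamase expressed from a hypoxia response element in ME-180 cells. Test agents were delivered in DMSO and left 17 hrs; cells had been plated 5 hrs earlier in low-serum (0.5% dialyzed FBS) medium.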

[16] = qHTS assay to identify small molecule antagonists of the estrogen related receptor signaling pathway with the pleiotropic PPARgamma coactivator (PGC) from Tox21 10K library (AID 1224841; call rule not given here)
In short: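 Compound exposure ran 18 hours at 37 C in PGC/ERR cells (2,000/well) that had first rested 6 hours in a 37 C/5% CO2 incubator. Luciferase activity was then detected with One-Glo after a 30-minute room-temperature step.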

[17] = qHTS assay to identify small molecule agonists of the estrogen related receptor signaling pathway with the pleiotropic PPARgamma coactivator (PGC) from Tox21 10K library (AID 1224842); further: nearly all actives have a fitted effect of over 15% in size
In short: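 PGC/ERR reporter cells (NTP line) were seeded 2,000 per well, rested 6 h at 37 C/5% CO2, then pin-dosed with compounds in DMSO for 18 h at 37 C; luciferase read by One-Glo luminescence after 30 min at room temperature.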

[18] = qHTS assay to identify small molecule antagonists of the estrogen related receptor (ERR) signaling pathway from Tox21 library (AID 1224848); further: nearly all actives have a fitted effect of over 50% in size
In short: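 Screening used an ERR reporter line supplied by NTP, exposed for 18 h at 37 C to library compounds delivered in DMSO. Signal was luciferase luminescence developed with ONE-Glo at room temperature for 30 min.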

Measured: Potency

Chain of Thyrotropin receptor (Homo sapiens) (P16473 whole entry, looked up): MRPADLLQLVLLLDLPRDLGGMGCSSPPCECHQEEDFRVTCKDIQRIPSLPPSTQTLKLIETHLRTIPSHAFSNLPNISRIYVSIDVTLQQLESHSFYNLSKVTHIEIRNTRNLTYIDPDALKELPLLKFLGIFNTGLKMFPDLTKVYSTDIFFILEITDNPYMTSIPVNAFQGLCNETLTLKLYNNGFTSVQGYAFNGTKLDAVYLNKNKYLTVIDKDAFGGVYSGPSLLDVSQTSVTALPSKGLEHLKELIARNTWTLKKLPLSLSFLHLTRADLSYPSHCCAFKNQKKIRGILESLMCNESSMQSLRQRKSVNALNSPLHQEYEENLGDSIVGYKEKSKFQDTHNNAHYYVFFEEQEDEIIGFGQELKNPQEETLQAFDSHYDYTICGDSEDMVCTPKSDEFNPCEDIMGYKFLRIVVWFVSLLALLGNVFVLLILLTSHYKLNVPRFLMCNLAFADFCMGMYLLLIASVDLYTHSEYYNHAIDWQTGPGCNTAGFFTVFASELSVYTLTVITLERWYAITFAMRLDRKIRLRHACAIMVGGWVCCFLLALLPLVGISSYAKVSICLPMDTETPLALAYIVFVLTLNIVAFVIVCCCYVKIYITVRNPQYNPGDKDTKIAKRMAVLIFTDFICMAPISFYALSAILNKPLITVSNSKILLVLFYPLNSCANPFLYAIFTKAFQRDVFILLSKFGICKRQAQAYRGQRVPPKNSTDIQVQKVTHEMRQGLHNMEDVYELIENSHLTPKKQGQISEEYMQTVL
Chain of Nuclear receptor subfamily 1 group I member 3 (Homo sapiens) (Q14994 whole entry, looked up): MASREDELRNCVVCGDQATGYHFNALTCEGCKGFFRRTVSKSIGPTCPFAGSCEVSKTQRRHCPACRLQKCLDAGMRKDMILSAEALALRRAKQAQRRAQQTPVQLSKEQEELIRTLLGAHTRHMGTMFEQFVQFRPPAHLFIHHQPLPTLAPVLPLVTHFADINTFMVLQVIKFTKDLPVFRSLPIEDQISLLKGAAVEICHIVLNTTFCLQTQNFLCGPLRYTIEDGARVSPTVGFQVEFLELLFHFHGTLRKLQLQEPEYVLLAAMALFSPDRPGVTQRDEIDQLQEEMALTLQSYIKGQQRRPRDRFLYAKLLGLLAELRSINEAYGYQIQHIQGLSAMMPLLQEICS
Chain of Luciferin 4-monooxygenase (Photinus pyralis) (P08659 whole entry, looked up): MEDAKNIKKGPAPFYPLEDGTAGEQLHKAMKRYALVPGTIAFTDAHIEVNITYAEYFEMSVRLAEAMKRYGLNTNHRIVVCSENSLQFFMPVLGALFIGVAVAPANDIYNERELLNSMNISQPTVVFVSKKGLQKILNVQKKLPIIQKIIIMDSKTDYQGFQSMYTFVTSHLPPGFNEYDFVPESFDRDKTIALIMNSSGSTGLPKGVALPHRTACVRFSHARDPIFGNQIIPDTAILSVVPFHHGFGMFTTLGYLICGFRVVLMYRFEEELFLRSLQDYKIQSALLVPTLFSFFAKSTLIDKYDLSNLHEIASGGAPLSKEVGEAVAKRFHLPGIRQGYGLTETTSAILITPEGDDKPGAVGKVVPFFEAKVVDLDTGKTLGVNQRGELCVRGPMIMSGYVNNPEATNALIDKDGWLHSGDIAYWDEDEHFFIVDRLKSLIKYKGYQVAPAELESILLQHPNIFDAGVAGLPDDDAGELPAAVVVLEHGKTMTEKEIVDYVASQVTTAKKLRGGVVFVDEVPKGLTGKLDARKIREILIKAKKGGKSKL

Nc1ccc(N=Nc2ccccc2)c(N)n1
active: [1] 48.8 µM and 48.6 µM and 21.1 µM | [2] 8.99 µM and 7.96 µM and 7.76 µM | [4] 24.5 µM and 9.69 µM and 5.96 µM | [9] 43.9 µM and 24.5 µM
inactive: [3] | [5] | [6] | [7] | [8] | [10]

Cc1cnc(NC(=O)C2=C(O)c3ccccc3S(=O)(=O)N2C)s1
active: [2] 31.8 µM and 22.4 µM and 34.7 µM
not listed: [3] | [4] | [5] | [15] | [16] | [17] | [18]
inactive: all other assays above

CC(=O)c1ccc(S(=O)(=O)NC(=O)NC2CCCCC2)cc1
not listed: [3] | [4] | [15] | [16] | [17] | [18]
inactive: all other assays above

CCn1cc(C(=O)O)c(=O)c2ccc(C)nc21
inactive: [2] | [11] | [12] | [5] | [6] | [14] | [7] | [8] | [9] | [10]

CC(=O)/C=C/C1=C(C)CCCC1(C)C
not listed: [3] | [4] | [5] | [16] | [17] | [18]
inactive: all other assays above

NC(=O)NO
not listed: [4] | [15] | [16] | [17] | [18]
inactive: all other assays above

C[C@]12C=CC(=O)C=C1CC[C@@H]1[C@@H]2C(=O)C[C@@]2(C)[C@H]1CC[C@]2(O)C(=O)CO
not listed: [4] | [16] | [17] | [18]
inactive: all other assays above

O=C(OCc1ccccc1)c1ccccc1
active: [2] 14.2 µM and 11.2 µM and 9.77 µM
not listed: [4] | [13]
inactive: all other assays above

N[C@@H](Cc1c[nH]c2ccccc12)C(=O)O
not listed: [3] | [4] | [13] | [16] | [17] | [18]
inactive: all other assays above

OC[C@@H](O)[C@@H](O)[C@H](O)[C@H](O)CO
not listed: [3] | [4] | [13]
inactive: all other assays above

O=C(O)CCCCC1CCSS1 (stereo unspecified)
not listed: [3] | [4] | [15]
inactive: all other assays above

C[C@]12CC[C@@H]3c4ccc(O)cc4CC[C@H]3[C@@H]1CCC2=O
inactive: [1] | [11] | [12] | [6] | [14] | [15] | [7] | [8] | [10]

CC(=O)Oc1ccccc1C(=O)O
not listed: [3] | [4] | [15] | [16] | [17] | [18]
inactive: all other assays above
